Experimental data taken from PubChem BioAssay AID687014 (The Scripps Research Institute Molecular Screening Center, 2013).
Among all 370,000 compounds or so, about 6,800 (1.8%) were called active.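 The calls were made as follows: active = activation above a cutoff set at the mean of all screened compounds plus 3 SD (cut at about 10% in these data); inactive = the rest.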 Only a selection was taken, and actives are over-represented in it overall.

Each compound was assayed on Nuclear hormone receptor DAF-12 (Heterodera glycines), GAL4 fusion (assay: hgDAF-12 GAL4 fusion reporter activation – cell-based, luminescence, HEK293, UAS-luciferase, primary screen (AID 687014;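 also: 0% = DMSO wells and 100% = sodium butyrate wells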)). Conditions: HEK293 GAL4-hgDAF12 UAS-luciferase reporter, agonist luminescence; at 6.8 µM; stronger effect = higher value; normalized to butyrate control.

| SMILES | activation |
| --- | --- |
| COc1ccc(NC(=O)C2CCC(CNC(=O)[C@@H]3Cc4ccccc4CN3)CC2)cc1 (stereo not given in full) | -1.49% (inactive) |
| Cc1cccc(NC(=O)c2ccc3ccccc3n2)n1 | 14.8% (active) |
| Cc1ccc(Cc2c(-c3ccc(Cl)cc3)nc3c4ccccc4ccn23)cc1 | 4.25% (inactive) |
| COCc1cc(C)nc(SCC(=O)Nc2cccc(C)c2)c1C#N | 0.86% (inactive) |
| Cc1ccccc1CS(=O)(=O)Cc1ccc(C(=O)Nc2ccc(Cl)cc2)o1 | -3.81% (inactive) |
| COC(=O)C[C@@H]1C=C[C@@H](NC(=O)c2ccc3c(c2)OCO3)[C@@H](CO)O1 | -0.93% (inactive) |
| CS(=O)(=O)N1CCN(c2cccc(Cl)n2)CC1 | -0.95% (inactive) |
| CNC(=O)c1sc(Nc2ccc(OCc3ccccc3)cc2)nc1C | -1.9% (inactive) |
| Nn1c(SCC(=O)Nc2cccc3ccccc23)nnc1-c1cc(-c2ccc(F)cc2)n[nH]1 | -2.56% (inactive) |
| S=C(NN=Cc1ccccn1)Nc1ccccn1 | 14.5% (active) |
| CCCN(CCC)c1ccc(C(O)c2nnc(-c3ccccc3)o2)cc1 (stereo not given) | -0.77% (inactive) |
| CC(c1ccccn1)N(CCN(C)C)C(=S)Nc1ccccc1F (stereo not given) | 0.46% (inactive) |
| CCN(CC)C(=O)CC[C@H]1CC[C@]2(CCCN(Cc3ccc(Cl)cc3)C2)O1 | -2.24% (inactive) |
| Nn1c(SCC(=O)Nc2ccc(S(N)(=O)=O)cc2)nnc1-c1n[nH]c2c1CCC2 | 0.61% (inactive) |
| Nc1ccc2nn(-c3ccc(Cl)cc3)nc2c1 | 18.1% (active) |
| O=C(CCc1ccccc1)Nc1ncc([N+](=O)[O-])s1 | 11.2% (active) |
| Cc1cc(C(=O)CSc2nc(N)cc(=O)[nH]2)c(C)n1-c1cccc(F)c1 | -3.64% (inactive) |
| COC(=O)c1sc(NC(=O)c2ccc(OC)cc2OC)nc1C | 19.3% (active) |
| O=C(C(=O)N1CCC(CNC(=O)c2cccnc2Cl)CC1)c1cccs1 | 1.44% (inactive) |
| CCOC(=O)c1csc(NC(=O)C2CCCN(S(=O)(=O)c3ccc(Cl)s3)C2)n1 (stereo not given) | -0.73% (inactive) |
| CCOC(=O)CNC(=O)CSc1ncccc1-c1nc2ccccc2[nH]1 | -0.67% (inactive) |
| CN1CCCc2nc(-c3ccccc3)ccc21 | 7.25% (inactive) |
| Cc1ccc(NC(=O)c2ccco2)cc1 | 13.3% (active) |

| SMILES | activation |
| --- | --- |
| COc1ccc(Nc2nc(-c3ccccc3)cs2)cc1 | 22.4% (active) |
| COc1ccccc1N1CCN(/N=C/c2ccc(O)cc2O)CC1 | 13% (active) |
| CCC(=O)Nc1ccc2nn(-c3ccc(F)cc3)nc2c1 | 12.1% (active) |
| O=C(Nc1ccc(Br)cc1)OCCN1C(=O)CCC12CCC(c1ccccc1)CC2 (stereo not given) | -0.22% (inactive) |
| C[C@@H]1CN([C@H](C)CO)C(=O)CCCn2cc(nn2)CO[C@H]1CN(C)C(=O)Nc1ccc(N2CCCCC2)cc1 | 5.88% (inactive) |
| C=CC1=CCN(S(=O)(=O)C(C)(C)C)[C@@H]1CCO | 1.1% (inactive) |
| COc1ccc(N2CCN(CCNS(=O)(=O)c3ccc(Cl)s3)CC2)cc1 | 2.51% (inactive) |
| CN(C)[C@H]1CCN(c2cccc3c2S(=O)(=O)N2CC[C@H](C2)O3)C1 | -1.45% (inactive) |
| Cc1ccccc1N1CC(c2nc3ccccc3[nH]2)CC1=O (stereo not given) | 0.19% (inactive) |
| Cc1cccc(OCC(=O)Nc2ccccc2F)c1 | 11.4% (active) |
| C/C(=N/NC(=O)c1ccn(C)n1)c1ccncc1 | 7.12% (inactive) |
| Cc1cccnc1CC(C)NC(=O)c1cc(COc2cncc(Cl)c2)on1 (stereo not given) | 1.14% (inactive) |
| COc1ccc(C(=O)NC2CC(C)(C)Cc3c2cnn3-c2ccccc2)c(OC)c1 (stereo not given) | -4.18% (inactive) |
| O=C(CSc1nnc2ccccn12)c1ccccc1 | 8.56% (inactive) |
| CCOC(=O)N1CCN(C(=O)C[C@H]2C[C@@]3(C(=O)OC)C(=C[C@H](C4CCCC4)O[C@@H]3C)N(Cc3ccccc3)C2=O)CC1 | -1.3% (inactive) |
| COc1ccccc1N(CC(=O)N/N=C(\C)c1ccccc1O)S(=O)(=O)c1ccc(C)cc1 | -1.9% (inactive) |
| CCOc1ccc(/C=N\NC(=O)c2c(C)nc3cc(C)ccn23)cc1 | -0.25% (inactive) |
| Cc1ccc(C)c(C(C)NC(=O)C2CCCO2)c1 (stereo not given) | -0.46% (inactive) |
| CCN(CC)S(=O)(=O)c1ccc(NC(=O)CN(c2cccc(F)c2)S(C)(=O)=O)cc1 | -0.33% (inactive) |
| COc1ccc(C(=O)COC(=O)CN2C(=O)C3CC=CCC3C2=O)c(OC)c1 (stereo not given) | -0.12% (inactive) |
| N#CCC[C@H]1CC[C@]2(CCCN(Cc3ccc(Cl)cc3)C2)O1 | -2.81% (inactive) |
| CCOC(=O)c1cc2c(nc1NC(=S)Nc1ccccc1)CC(C)(CC)OC2 (stereo not given) | -0.06% (inactive) |
